A short description of assay [1]: growth inhibition of DIPG glioma cells, dose response, cell-based, SU-DIPG-XIII, MIPE4.0, CellTiter-Glo, qHTS (AID 1347061; cut-off not given, nearly all actives have AC50 up to about 37 µM;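 also: cells exposed to compound for 48 hours before readout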). As to conditions: SU-DIPG-XIII viability, CellTiter-Glo ATP luminescence.
Assay [2] in a line: growth inhibition of DIPG glioma cells, dose response, cell-based, SU-DIPG-XVII, MIPE5.0, CellTiter-Glo, qHTS (AID 1347060; cut-off not given, nearly all actives have AC50 up to about 26 µM;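 as to AC50: cells exposed to compound for 48 hours before viability readout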). As to conditions: SU-DIPG-XVII viability, CellTiter-Glo ATP luminescence.
Assay [3] can be described thus: modifiers of HSF1 nuclear foci, imaging, Selleck Cancer Library (AID 1347162; in the data active = plate-normalised HSF1 focus index below about 0.46). To be noted: human cells, at 10 µM; SSMD: measured here: HSF1 foci SSMD mean; cell count: measured here: cell number; plate-normalised HSF1 focus index: stronger effect = lower value.
Assay [4] in a line: polyglutamine-triggered caspase-3 activation inhibitors, cell-based (AID 1583). As to conditions: polyglutamine-induced caspase-3 activation, cell assay; stronger effect = higher value;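 tested at 10 µM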.
The nature of assay [5]: suppressors of polyQ aggregation in yeast, 75Q-TubU reporter (AID 1593). As to conditions: Yeast 75Q polyglutamine aggregation reporter.
A short description of assay [6]: rescue of polyQ-huntingtin neuronal dysfunction in worms, whole organism, C. elegans mechanosensory neurons, N-terminal huntingtin (AID 1599). As to conditions: touch response, stronger effect = higher value.
Assay [7] is described as follows: inhibitors of mitochondrial cytochrome c release, biochemical, purified mitochondria (AID 1603).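 Also: mouse liver mitochondria challenged with calcium chloride; signal normalized to the plate average as 100%.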 To be noted: stronger effect = lower value.
Assay [8] is described as follows: inhibitors of polyQ protein aggregation (AID 1604). As to conditions: polyglutamine-induced protein aggregation inhibition assay; stronger effect = higher value; tested at 2.5 µM.
A short description of assay [9]: enhancers of glutamate uptake in motor neurons, MN-1 cell line (AID 1612).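 Also: tested at 1 µM final; 0% = mean of DMSO vehicle wells on each plate; positive means more glutamate uptake than control and negative means less.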 As to conditions: MN-1 motor neuron cells, stronger effect = higher value.
Assay [10] in a line: reducers of polyQ inclusions in PC12 cells, cell-based, NGF-treated PC12, GFPQ80 (AID 1614).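 Also: lower means fewer inclusions and 0 means no inclusions at all.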 To be noted: PC12 NGF-treated GFP-polyQ80 inclusion reduction.
Assay [11] in a line: suppressors of polyglutamine aggregation in yeast, 75Q-TubH (AID 1616). As to conditions: S. cerevisiae 75Q-TubH polyglutamine aggregation suppression; stronger effect = higher value.
Assay [12] can be described thus: circadian clock period modulators, cell-based, LOPAC library, luminescence reporter (AID 2774).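 Also: values are relative to mean of DMSO wells on each plate.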 As to conditions: circadian reporter cells, at 7 µM, actives lie on both sides.
Assay [13] deals with Hepatitis C virus NS3 helicase. In words: HCV NS3 helicase inhibitors, primary screen, biochemical, fluorescence polarization, LOPAC1280 library (AID 687035; in the data active = inhibition above about 37%). As to conditions: Purified HCV NS3 helicase, Cy5-dT15 ssDNA binding fluorescence polarization; stronger effect = higher value; concentration not given here.
Assay [14] is described as follows: Cy5 fluorescence quenching or enhancement artefacts, artefact control for HCV NS3 helicase inhibitor project, biochemical, LOPAC1280 (AID 687037). As to conditions: Cy5-DNA-NS3h complex fluorescence interference counterscreen. In general terms: Counterscreens check selectivity or assay interference.
Assay [15] in a line: phospholipid biosynthesis inhibitors in animal cells, primary screen, cell-based, LOPAC library, screen 4 (AID 1347384). As to conditions: phospholipid biosynthesis inhibition screen, at 10 µM.

Molecules are shown by their SMILES. Inconclusive results are not listed. For some assays here: Entries with a potency or affinity are not part of this list. Activity calls are given as the source filed them. Unless noted, no rule for the calls is given here.

We go through 28 compounds from PubChem BioAssay.

What is called AC50 is the midpoint of the concentration-response curve, whichever way the signal moves. As to `Cc1cc(=O)oc2cc(O)ccc12`, in assay [1], the AC50 is 418 nM (active).

As for `O=C(CCCCCCC(=O)Nc1ccccc1)NO`, in assay [2], the AC50 was 1860 nM (active). In [3], the SSMD was -0.489, the cell count stood at 6970 and the plate-normalised HSF1 focus index is 0.984 (inactive).

Consider `COc1c(C)c2c(c(O)c1C/C=C(\C)CCC(=O)OCCN1CCOCC1)C(=O)OC2`, for which, in assay [2], the half-maximal activity concentration (AC50) is 590 nM (active). In addition, in [3], the SSMD was -0.00851, the cell count was 7610 and the plate-normalised HSF1 focus index was 0.999 (inactive).

With `COc1ccc2[nH]c(S(=O)Cc3ncc(C)c(OC)c3C)nc2n1` (stereo unspecified), the result in assay [2] was inactive.

What is called inhibition is the drop in the measured response relative to a control, in per cent. For the compound `CN(N=O)C(=O)N[C@@H]1[C@@H](O)[C@H](O)[C@@H](CO)O[C@@H]1O`, in assay [4], the inhibition is -0.83%. For the same compound, the score in [5] amounted to 1.48. This compound came in with a rescue above control in assay [6] of -12.1. Besides, the cytochrome c release ratio in assay [7] was 1.09. Moreover, the inhibition of aggregation in [8] amounted to 69%. Moreover, the glutamate uptake change in assay [9] is -14.8%. For the same compound, the inclusion score in assay [10] is 2. The aggregation suppression score in assay [11] is 1.03. For the same compound, the outcome in assay [2] was inactive.

With `CCCCCCCCCCCCCCCCCCCCCCO`, the outcome in assay [1] was inactive.

Turning to `O=C(O)[C@H](O)[C@@H](O)[C@H](O[C@@H]1O[C@H](CO)[C@H](O)[C@H](O)[C@H]1O)[C@H](O)CO`, the result in assay [2] was inactive.

As for `Cc1nc(Nc2ncc(C(=O)Nc3c(C)cccc3Cl)s2)cc(N2CCN(CCO)CC2)n1`, the AC50 in assay [2] was 16600 nM (active). In [3], the SSMD was -0.87, the cell count came out at 6550 and the plate-normalised HSF1 focus index is 0.957 (inactive).

Consider `CCN(C)C(=O)Oc1cccc([C@H](C)N(C)C)c1`, for which the call in [1] was inactive.

For `Cn1c(=O)c2c(ncn2CC2OCCO2)n(C)c1=O`, in [2], the compound was called inactive.

On to `CCCN(CCC)CCc1cccc2c1CC(=O)N2`, for which the period change in assay [12] was 0.155 h (inactive). The inhibition in [13] is -3% (inactive). In assay [14], the fluorescence ratio (interference) is 1 (inactive). Moreover, in [15], the outcome was inactive.

Consider `O=C(O)CN(CCN(CC(=O)O)CC(=O)O)CCN(CC(=O)O)CC(=O)O`, for which the period change in assay [12] was 0.145 h (inactive). In addition, in assay [13], the inhibition is -2% (inactive). Besides, in assay [14], the fluorescence ratio (interference) was 1 (inactive). In addition, in assay [15], the outcome was inactive.

For `O=[N+]([O-])c1ccc(O)c2ncccc12`, the AC50 in [2] is 6610 nM (active).

Take `CNCCCC1c2ccccc2C=Cc2ccccc21`: the period change in [12] was -0.13 h (inactive). In addition, in assay [13], the inhibition is -3% (inactive). In addition, the fluorescence ratio (interference) in [14] is 0.9 (inactive). The call in [15] was inactive.

Regarding `O=C(O)c1cc(=O)[nH]c(=O)[nH]1`, the result in assay [2] was inactive.

`CC(C)Cn1cnc2c(N)nc3ccccc3c21`: in assay [2], the result was inactive.

For the compound `COc1cccc2c1C(=O)c1c(O)c3c(c(O)c1C2=O)C[C@@](O)(C(C)=O)C[C@@H]3O[C@H]1C[C@H](N)[C@H](O)[C@H](C)O1`, in [2], the AC50 was 118 nM (active). In assay [3], the SSMD is -15.6, the cell count is 7130 and the plate-normalised HSF1 focus index was 0.198 (active).

In the case of `CC(=O)c1ccc2c(c1)N(CCCN(C)C)c1ccccc1S2`, the result in assay [15] was inactive.

Turning to `OC(CCN1CCCCC1)(c1ccccc1)C1CC2C=CC1C2` (stereo unspecified), the inhibition in assay [13] was -3% (inactive). Also, the fluorescence ratio (interference) in assay [14] is 1 (inactive). In addition, the outcome in [1] and in assay [15] was inactive.

As to `CCN(CC)C(=O)c1ccc(O)c(OC)c1`, the period change in assay [12] was -1.55 h (active). Moreover, the inhibition in assay [13] is 0% (inactive). Moreover, in assay [14], the fluorescence ratio (interference) is 1 (inactive). Further, the result in assay [15] was inactive.

With `C[C@H]1[C@H](NC(=O)/C(=N/OC(C)(C)C(=O)O)c2csc(N)n2)C(=O)N1S(=O)(=O)O` (stereo in doubt), in [1], the call was inactive.

As to `CNC1CCCN(c2c(F)cc3c(=O)c(C(=O)O)cn(C4CC4)c3c2OC)C1` (stereo unspecified), the result in assay [2] was inactive.

With `O=C1Cc2cc(CCN3CCN(c4nsc5ccccc45)CC3)c(Cl)cc2N1`, in assay [13], the inhibition was 2% (inactive). Besides, the fluorescence ratio (interference) in [14] was 1 (inactive). The outcome in [15] was inactive.

On to `NC(N)=NC(N)=NCCc1ccccc1`, for which, in assay [2], the compound was called inactive.

In the case of `CN1CCN(c2c(F)cc3c(=O)c(C(=O)O)cn4c3c2OCN4C)CC1`, in [1], the compound was classed as inactive.

With `COc1cc2ncnc(Nc3ccc(F)c(Cl)c3)c2cc1OCCCN1CCOCC1`, the AC50 in [1] is 38200 nM (active). In [3], the SSMD was -3.63, the cell count was 5320 and the plate-normalised HSF1 focus index was 0.813 (inactive).

In the case of `CN1CCN(c2c(F)cc3c(=O)c(C(=O)O)cn(CCF)c3c2F)CC1`, the compound was called inactive in assay [1].

As to `C#CCN(C)CCCOc1ccc(Cl)cc1Cl`, the period change in assay [12] was 0.03 h (inactive). The inhibition in assay [13] was -6% (inactive). Further, in assay [14], the fluorescence ratio (interference) was 1 (inactive). The compound was classed as inactive in [15].
